# Data: article PMC5540273 (PLoS ONE, 2017)
# Experiments:
# Conditions in all cases: concentration: 1 μM, replicates: in singlicate; n = 1
# ANKK1 = tested on: ANKK1
# ARK5 = tested on: T1, ARK5
# T1 construct: gene NUAK1
# ASK1 = tested on: T2, ASK1
# T2 construct: gene MAP3K5
# ASK2 = tested on: T3, ASK2
# T3 construct: gene MAP3K6
# AURKA = tested on: AURKA
# AURKB = tested on: AURKB
# AURKC = tested on: AURKC
# AXL = tested on: AXL
# BIKE = tested on: T4, BIKE
# T4 construct: gene BMP2K
# BLK = tested on: BLK
# 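Note: KINOMEscan kinase panel screen.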
SMILES,%Inh (ANKK1) [%],%Inh (ARK5) [%],%Inh (ASK1) [%],%Inh (ASK2) [%],%Inh (AURKA) [%],%Inh (AURKB) [%],%Inh (AURKC) [%],%Inh (AXL) [%],%Inh (BIKE) [%],%Inh (BLK) [%]
COc1ccccc1CNC(=O)c1cc(C(=O)c2ccccc2C)c[nH]1 [GSK364507],0,10,0,2,100,22,11,8,0,17
Cl.c1ccc(-c2n[nH]cc2-c2ccnc(-c3ccc(CN4CCOCC4)cc3)c2)nc1 [GW776245],0,0,1,0,0,6,8,0,20,9
Cc1ccc(NC(=O)Nc2cccc(Cl)c2)cc1-c1ccc(C(=O)Nc2ccncc2)cc1 [GSK1398468],17,6,2,0,15,14,44,0,29,0
Nc1nc(-c2nccs2)c(-c2ccnc3ccccc23)s1 [GW693542],6,0,5,0,0,0,0,42,4,42
CC(C)(C)c1ccc(C(=O)Nc2cn3cc(Cl)ccc3n2)cc1,0,0,86,0,0,64,17,0,0,0
Cn1cncc1-c1ccc2ncnc(Nc3ccc(OCc4ccccc4)cc3)c2c1 [GW320571],0,72,16,7,0,100,38,10,23,13
Cc1cc(N2Cc3ccccc3C2)nc(Nc2ccc(S(=O)(=O)N3CCOCC3)cc2)n1.Cl [GSK1669917],24,0,0,0,0,0,0,0,9,16
COc1cc(Nc2nccc(N3CCC(NC(=O)Nc4cc(C)ccc4C)C3)n2)cc(OC)c1OC (centres unmarked) [GSK1379762],13,50,1,7,92.7,94.4,81,0,60,10
Cc1cccc(-c2nc(Nc3ccncc3)c3ccccc3n2)n1 [GW855857],0,0,0,0,0,10,0,7,1,1
COc1cc2ncnc(Nc3ccc4nc(-c5ccccc5)[nH]c4c3)c2cc1OC.Cl [GW282450],16,0,0,0,99.1,28,48,23,14,26
O=c1cc(N2CCOCC2)nc2n(Cc3cccc(Cl)c3Cl)ccn12 [GSK2286295],5,24,0,0,12,18,23,100,24,35
Cc1ccc(NC(=O)Nc2cc(C(C)(C)C)nn2-c2ccccc2)cc1 [GSK1014915],0,0,1,22,0,17,18,2,22,20
Clc1cc(Cl)cc(Nc2ccnc(Nc3cc(Cl)cc(Cl)c3)n2)c1 [GSK175726],18,8,4,3,90,0,13,2,8,6
O=C(Nc1ccccc1)Nc1cccc(Oc2ccc3nccn3n2)c1,0,0,0,0,0,8,26,7,0,0
CCn1c(-c2ccccn2)nc2cnccc21 [SB-736398],0,0,17,0,0,3,7,12,16,9
Cc1cc(-c2ccc3c(c2)CC[C@@H](N[C@@H](C)c2ccccc2)C3)cnc1N.Cl [GW412617],69,13,33,0,0,35,26,33,40,13
CN1C(=O)C(Nc2ccc(Cl)c(C(=O)O)c2)=C(c2ccc(Cl)cc2)C1=O [SB-404290],0,0,0,33,19,31,5,10,0,0
